Source: PubChem (several laboratories)
This is a sample that favours compounds with a hit; in the whole collection about 3.2% have one here.
MEKK2 WT-MEK5: raises or lowers MEK5 binding to wildtype human MEKK2 PB1 domain | Q9Y2U5 | bead flow cytometry, Alexa488-MEK5 binding to MEKK2 WT; actives lie on both sides | binding response (% of control), % at 10 µM | 1.1% of 290,000 active | AID 1531; in the data active means binding response below about 67% or above about 130%
MEKK3 PB1 HTS: raises or lowers MEK5 binding to the human MEKK3 PB1 domain; 1.4% of 290,000 active; binding response (% of control), % at 10 µM; AID 1529; bead-based flow cytometry, Alexa488-MEK5 binding to MEKK3; actives lie on both sides; 0 = blocked by unlabeled MEK5, 100 = vehicle; Q99759;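 active means binding response more than 3 SD above or below the average of its plate-row segment, actives on both sides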;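 further: Alexa488 bead fluorescence after subtracting the streptavidin-only scavenger bead signal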
Target sequence (Q99759 whole entry, looked up, the tested form may be a part): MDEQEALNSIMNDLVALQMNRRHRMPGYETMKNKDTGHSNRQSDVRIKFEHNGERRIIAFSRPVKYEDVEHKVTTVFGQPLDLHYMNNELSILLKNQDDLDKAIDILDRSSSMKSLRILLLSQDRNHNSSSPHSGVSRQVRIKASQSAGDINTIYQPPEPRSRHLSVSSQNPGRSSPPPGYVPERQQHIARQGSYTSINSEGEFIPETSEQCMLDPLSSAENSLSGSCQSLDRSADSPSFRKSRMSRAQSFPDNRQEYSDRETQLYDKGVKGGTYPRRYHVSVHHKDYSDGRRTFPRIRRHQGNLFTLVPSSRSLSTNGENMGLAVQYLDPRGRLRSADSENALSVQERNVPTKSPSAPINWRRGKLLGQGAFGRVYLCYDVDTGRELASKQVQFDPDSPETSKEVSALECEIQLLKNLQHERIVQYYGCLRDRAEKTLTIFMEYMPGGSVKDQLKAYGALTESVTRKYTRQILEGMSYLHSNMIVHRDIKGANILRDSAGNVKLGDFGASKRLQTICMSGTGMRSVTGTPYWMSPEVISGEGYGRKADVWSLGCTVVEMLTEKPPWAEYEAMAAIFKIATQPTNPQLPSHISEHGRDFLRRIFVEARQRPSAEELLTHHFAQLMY
SKN-1 block: inhibitors of C. elegans SKN-1 | inhibition, % at 21.8 µM | C. elegans VP596 Pgst-4::GFP/RFP ratio, acrylamide-induced, 24 h | AID 624304 | 0.49% of 360,000 active;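 active means interference check ratio from 0.5 to 1.5 plus GFP to RFP signal ratio inhibition reaching or exceeding a fixed threshold, cut at about 30% in these data, passing the limit was not always enough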
MEKK2mut PB1 HTS: signal of MEK5 binding to mutant human MEKK2 PB1 domain | bead flow cytometry, Alexa488-MEK5 binding to MEKK2 mutant | percent response, % at 10 µM | 0.35% of 290,000 active; in the data active means percent response above about 24%, passing the limit was not always enough
NRP1-CendR mod: NRP-1/CendR interaction modulation; inhibition, % at 25 µM; FAM-RPARPAR peptide binding to NRP-1, fluorescence polarization; O14786; 0.85% of 360,000 active;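 active means inhibition or corrected inhibition above about 18%, plus a signal ratio from 0.5 to 1.5, limit read from the data, passing the limit was not always enough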
MEKK2wt confirm: raises or lowers MEK5 binding to wildtype human MEKK2, retest; shares compounds with MEKK3 PB1 HTS; bead flow cytometry, Alexa488-MEK5 binding to MEKK2 WT; actives lie on both sides; binding response (% of control), % at 10 µM; 2.4% of 5,900 active; in the data active means binding response below about 16% or above about 210%; inactive means in between
MEKK2mut-MEK5: signal of MEK5 binding to mutant human MEKK2, retest; percent response, % at 10 µM; bead flow cytometry, Alexa488-MEK5 binding to MEKK2 mutant; shares compounds with MEKK3 PB1 HTS; 2% of 5,900 active; AID 1893; in the data active means percent response mostly above about 71%, no sharp cut-off; inactive means mostly below about 38%;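 further: higher means compound restores mutant binding toward wildtype level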
MEKK3-MEK5 inh: confirmation of inhibitors of MEK5 binding to human MEKK3; binding response (% of control), % at 10 µM; shares compounds with MEKK3 PB1 HTS; AID 1894; 1.8% of 5,900 active; bead flow cytometry, Alexa488-MEK5 binding to MEKK3; active compounds read low;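 active means binding response below 72% of control, or above a set upper limit, though filed actives all read lower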;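 further: 100% = DMSO only wells and 0% = binding blocked by excess unlabeled MEK5; lower values mean stronger disruption of MEK5 binding to MEKK3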
Numbers without * were called inactive; x = no result given; [ ] = dose if it differs, or a comment.

SMILES	MEKK2 WT-MEK5	MEKK3 PB1 HTS	SKN-1 block	MEKK2mut PB1 HTS	NRP1-CendR mod	MEKK2wt confirm	MEKK2mut-MEK5	MEKK3-MEK5 inh
Cc1cccc2sc(N(CCCN(C)C)C(=O)c3nc4ccccc4s3)nc12	83	67*[inhibitor]	10	-3	6	158	42	100
CC1(C)OC(=O)C(=CNC(=O)c2c(F)cccc2F)C(=O)O1	82	72*[inhibitor]	0	-4	-23	92	-3	95
O=C(N/C(=C\c1cccc([N+](=O)[O-])c1)C(=O)N1CCOCC1)c1cccc(Br)c1	110	107	-12	10	11	x	x	x
CCC1CSC(Nc2ccc(C(=O)/C=C/c3ccc(Oc4ccccc4)cc3)cc2)=N1 (stereo not drawn)	108	107	15	0	6	x	x	x
CCN1C(=NCCc2ccccn2)N[C@@H](c2cccc(F)c2)C(C(=O)OC)=C1C	105	102	8	7	-3	x	x	x
CC(C)(C)c1cc(NCCCn2ccnc2)n2ncc(-c3ccccc3)c2n1	145*	110	6	34	-11	140	23	102
O=C(NCc1ccc(Cl)cc1)C(=O)NCC(c1ccco1)N1CCOCC1 (stereo not drawn)	107	102	7	12	4	x	x	x
Cc1nn(Cc2ccccc2)c(C)c1NC(=O)CSc1nc(C2CC2)nc2c1cnn2-c1ccccc1	101	103	1	-1	-15	x	x	x
O=C(COC(=O)c1ccccc1SCC(=O)NC1CCS(=O)(=O)C1)NC1CCS(=O)(=O)C1 (stereo not drawn)	1.0*[inhibitor]	2.0*[inhibitor]	4	-60	-2	91	-9	86
COc1ccc(C(=O)NCc2ccc(-c3nc4ccccc4s3)cc2)cc1	100	105	18	3	-11	x	x	x
Cc1ccc(CNC(=O)NC23CC4CC(CC(C4)C2)C3)cc1	99	100	-3	1	10	x	x	x
COc1ccc(CN(C(=O)c2cnccn2)C(C(=O)NC(C)(C)C)c2cc(OC)c(OC)c(OC)c2)cc1 (stereo not drawn)	100	94	-15	-3	-9	x	x	x
COc1ccc(N2C(=O)c3cccc4cc(Br)cc(c34)C2=O)cc1	91	73*[inhibitor]	13	-18	5	96	-3	97
CCOC(=O)c1cc2cc([N+](=O)[O-])ccc2oc1=O	76	75*[inhibitor]	-15	-28	-13	102	7	100
CCOc1ccc(/C(O)=C2\C(=O)C(=O)N(c3cc(C)on3)C2c2ccccc2OC)cc1 (stereo not drawn)	2.0*[inhibitor]	2.0*[inhibitor]	9	-31	3	110	8	107
COc1cccc(NC(=O)N2CCCC2C(=O)NCc2ccccc2)c1 (stereo not drawn)	55*[inhibitor]	63*[inhibitor]	-1	-16	1	93	-5	97
O=C(/C=C/[C@H]1O[C@@H](n2cnc3c(NC(=O)c4ccccc4)ncnc32)[C@H](O)[C@@H]1O)NCCc1ccc(F)cc1	x	x	6	x	-5	x	x	x
O=C(NCc1cccc(OC(F)(F)F)c1)C1CCC(=O)N(Cc2cccc(F)c2)C1 (stereo not drawn)	96	99	8	-1	4	x	x	x
CC(C)(C)NC(=O)C(c1ccncc1)N(C(=O)c1csnn1)c1cccc2ccccc12 (stereo not drawn)	124	143*	-7	6	-8	98	-21	98
O=C1c2cccc3cccc(c23)C(=O)N1CCN1CCN(CC(O)COc2ccc3ccccc3c2)CC1 (stereo not drawn)	149*	111	8	5	-1	178	43	105
COC(=O)CN1C(=O)CSc2ccc(S(=O)(=O)N3CCC(C)CC3)cc21	x	x	-5	x	1	x	x	x
CCC(C)NC(=O)c1ccc(N2CC3CC(C2)c2cccc(=O)n2C3)c(NC(=O)c2ccc(Br)o2)c1 (stereo not drawn)	98	101	-1	-1	3	x	x	x
Cn1cc(CN2CCC(C(=O)NC(c3ccc(-c4ccccc4)cc3)c3cnccn3)CC2)c2ccccc21 (stereo not drawn)	x	x	-10	x	-6	x	x	x
O=C(O)/C=C/C(=O)OC1CC2CCC1C2 (stereo not drawn)	117	134*	3	29	16	105	8	105
O=C1CCCc2nc(NCc3ccco3)ncc21	111	112	8	24*	-11	101	0	98
CCOC(=O)Cc1csc(NC(=O)COc2ccc(N(C)S(=O)(=O)c3ccc(C)cc3)cc2)n1	116	128*	3	9	7	104	3	107
